For some of these results: Results with a measured potency or affinity are listed apart.
How the values were obtained:
Parameters in all cases: scale not given: direction of the effect not stated beside the values
[1] = target: Protein translocase subunit SecA (Escherichia coli (strain K12)) (UniProt P10408); assay: Assay to Identify E. coli SecA ATPase Inhibitors; type: functional; settings: 30 µM
[2] = target: T1, Ubiquitin-activating enzyme e1, putative (Leishmania donovani (strain BPK282A1)) (UniProt E9BSI1); assay: Leishmania donovani Ubiquitin Activating Enzyme (LdE1); type: functional; settings: 30 µM
T1 sequence (whole entry): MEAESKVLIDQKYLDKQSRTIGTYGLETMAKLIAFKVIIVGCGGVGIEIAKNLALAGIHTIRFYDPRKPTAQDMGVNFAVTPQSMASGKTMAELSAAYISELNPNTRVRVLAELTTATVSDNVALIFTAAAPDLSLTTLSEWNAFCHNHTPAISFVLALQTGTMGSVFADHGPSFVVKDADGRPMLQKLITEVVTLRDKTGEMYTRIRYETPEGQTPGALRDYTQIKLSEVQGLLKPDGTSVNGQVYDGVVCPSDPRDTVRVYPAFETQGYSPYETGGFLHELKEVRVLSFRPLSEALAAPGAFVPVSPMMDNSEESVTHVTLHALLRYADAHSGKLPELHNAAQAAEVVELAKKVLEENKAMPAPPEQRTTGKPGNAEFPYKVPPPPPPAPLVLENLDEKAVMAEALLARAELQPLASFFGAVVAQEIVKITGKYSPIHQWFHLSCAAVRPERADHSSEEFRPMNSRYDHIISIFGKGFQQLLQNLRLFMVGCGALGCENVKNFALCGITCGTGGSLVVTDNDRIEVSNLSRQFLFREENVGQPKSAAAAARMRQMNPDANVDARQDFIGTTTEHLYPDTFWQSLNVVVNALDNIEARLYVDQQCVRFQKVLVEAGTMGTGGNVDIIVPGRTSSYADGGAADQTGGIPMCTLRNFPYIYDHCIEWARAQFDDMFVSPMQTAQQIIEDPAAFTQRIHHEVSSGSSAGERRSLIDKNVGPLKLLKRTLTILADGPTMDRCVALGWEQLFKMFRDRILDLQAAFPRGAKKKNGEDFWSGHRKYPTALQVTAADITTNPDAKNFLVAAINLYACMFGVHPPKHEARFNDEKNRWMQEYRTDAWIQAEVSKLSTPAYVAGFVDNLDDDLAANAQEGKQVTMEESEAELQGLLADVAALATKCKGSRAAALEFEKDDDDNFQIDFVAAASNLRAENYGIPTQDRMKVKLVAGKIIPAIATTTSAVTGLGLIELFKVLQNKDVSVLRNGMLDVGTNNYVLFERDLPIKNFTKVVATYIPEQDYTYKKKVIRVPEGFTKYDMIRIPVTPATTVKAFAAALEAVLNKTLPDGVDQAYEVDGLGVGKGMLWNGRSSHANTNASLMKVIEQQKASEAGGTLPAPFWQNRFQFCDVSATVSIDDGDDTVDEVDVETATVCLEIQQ

[3] = target: AMP-activated protein kinase, AMPK (Homo sapiens) (UniProt P54646+O43741+P54619+Q9UGJ0+Q9Y478+Q13131+Q9UGI9); assay: AMP-dependent Kinase enzyme assay. An in vitro enzyme assay that detects ADP turnover that is directly proportional to AMPK activity. This uses naive AMPK that is activated during the assay with MK-8722; type: functional; settings: 30 µM
[4] = target: Sialic acid-binding Ig-like lectin 9 (Homo sapiens) (UniProt Q9Y336); assay: Hs-Siglec9 ALPHAscreen SOP 20170721; settings: 10 µM
Trypanosoma cruzi = assay: Trypanosoma cruzi phosphomannomutase and mannose-1-phosphate guanylyltransferase assay; type: functional; settings: 10 µM
[5] = target: T2, Arginase-2, mitochondrial (Homo sapiens) (UniProt P78540); assay: in vitro enzyme assay to detect the production of urea directly proportional to the activity of Arginase II; type: functional; settings: 33.3 µM; note: in the data most compounds retested in dose-response had high values
T2 sequence (whole entry): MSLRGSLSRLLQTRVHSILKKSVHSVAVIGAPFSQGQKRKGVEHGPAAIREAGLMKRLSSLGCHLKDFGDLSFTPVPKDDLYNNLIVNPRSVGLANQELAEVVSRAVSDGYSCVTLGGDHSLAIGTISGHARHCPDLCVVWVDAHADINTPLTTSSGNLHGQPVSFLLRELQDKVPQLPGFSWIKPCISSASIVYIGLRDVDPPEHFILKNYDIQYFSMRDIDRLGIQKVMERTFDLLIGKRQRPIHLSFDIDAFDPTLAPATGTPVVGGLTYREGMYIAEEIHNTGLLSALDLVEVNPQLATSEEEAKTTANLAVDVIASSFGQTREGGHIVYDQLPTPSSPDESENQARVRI

[6] = target: T3, Proteasome subunit beta (Trypanosoma cruzi) (UniProt O96673); assay: Trypanosoma cruzi proteasome chymotrypsin-like activity (TcProtChymo) assay.; note: in the data most compounds retested in dose-response had high values; type: functional; settings: 9.37 µM
T3 sequence (whole entry): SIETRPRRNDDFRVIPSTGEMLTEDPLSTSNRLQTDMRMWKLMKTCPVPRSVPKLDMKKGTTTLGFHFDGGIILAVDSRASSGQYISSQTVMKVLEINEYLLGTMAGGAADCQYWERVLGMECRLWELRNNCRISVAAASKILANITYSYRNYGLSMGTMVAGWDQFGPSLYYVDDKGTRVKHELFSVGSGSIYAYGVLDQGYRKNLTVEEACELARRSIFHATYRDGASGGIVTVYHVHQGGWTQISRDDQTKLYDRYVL

Homo sapiens = species: Homo sapiens; assay: To identify inhibition of the IFN signalling (Jak-Stat) pathway via expression of an eGFP reporter gene under the control of an IFN-stimulated response element (ISRE) containing MxA promoter.; type: functional; settings: 30 µM
[7] = target: T4, Tyrosyl-tRNA synthetase, putative (Trypanosoma cruzi (strain CL Brener)) (UniProt Q4DSP6); assay: Trypanosoma cruzi tyrosyl tRNA synthetase (TcYRS) _High Tyrosine SOP; type: functional; settings: 30 µM; note: in the data most compounds retested in dose-response had high values
T4 sequence (whole entry): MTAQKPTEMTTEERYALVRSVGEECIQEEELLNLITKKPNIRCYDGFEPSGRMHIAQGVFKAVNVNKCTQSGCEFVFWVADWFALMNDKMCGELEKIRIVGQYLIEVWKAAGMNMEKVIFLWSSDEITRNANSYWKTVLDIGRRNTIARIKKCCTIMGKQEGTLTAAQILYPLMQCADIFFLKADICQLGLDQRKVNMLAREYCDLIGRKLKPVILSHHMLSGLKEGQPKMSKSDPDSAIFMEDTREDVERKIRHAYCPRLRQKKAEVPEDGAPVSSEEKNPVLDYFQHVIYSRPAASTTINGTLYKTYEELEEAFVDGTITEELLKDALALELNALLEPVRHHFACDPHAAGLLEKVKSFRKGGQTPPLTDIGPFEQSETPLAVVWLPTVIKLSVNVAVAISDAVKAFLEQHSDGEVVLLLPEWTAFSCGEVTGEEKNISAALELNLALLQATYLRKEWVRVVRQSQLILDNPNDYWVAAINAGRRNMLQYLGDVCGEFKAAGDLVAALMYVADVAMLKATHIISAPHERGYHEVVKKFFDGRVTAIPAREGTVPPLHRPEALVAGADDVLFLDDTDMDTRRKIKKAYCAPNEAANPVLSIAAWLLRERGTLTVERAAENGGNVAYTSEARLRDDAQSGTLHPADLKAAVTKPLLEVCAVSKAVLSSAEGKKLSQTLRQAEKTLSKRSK

[8] = target: T4, Tyrosyl-tRNA synthetase, putative (Trypanosoma cruzi (strain CL Brener)); assay: Trypanosoma cruzi tyrosyl tRNA synthetase (TcYRS) SOP; type: functional; settings: 30 µM
[9] = target: Chromo domain-containing protein 1 (Saccharomyces cerevisiae (strain ATCC 204508 / S288c) (Baker's yeast)) (UniProt P32657); assay: ScCHD-1 Enzyme Inhibition Assay; type: functional; settings: 30 µM; note: in the data most compounds retested in dose-response had high values
Chain of Chromo domain-containing protein 1 (Saccharomyces cerevisiae (strain ATCC 204508 / S288c) (Baker's yeast)) (P32657 whole entry, the tested form may be a part): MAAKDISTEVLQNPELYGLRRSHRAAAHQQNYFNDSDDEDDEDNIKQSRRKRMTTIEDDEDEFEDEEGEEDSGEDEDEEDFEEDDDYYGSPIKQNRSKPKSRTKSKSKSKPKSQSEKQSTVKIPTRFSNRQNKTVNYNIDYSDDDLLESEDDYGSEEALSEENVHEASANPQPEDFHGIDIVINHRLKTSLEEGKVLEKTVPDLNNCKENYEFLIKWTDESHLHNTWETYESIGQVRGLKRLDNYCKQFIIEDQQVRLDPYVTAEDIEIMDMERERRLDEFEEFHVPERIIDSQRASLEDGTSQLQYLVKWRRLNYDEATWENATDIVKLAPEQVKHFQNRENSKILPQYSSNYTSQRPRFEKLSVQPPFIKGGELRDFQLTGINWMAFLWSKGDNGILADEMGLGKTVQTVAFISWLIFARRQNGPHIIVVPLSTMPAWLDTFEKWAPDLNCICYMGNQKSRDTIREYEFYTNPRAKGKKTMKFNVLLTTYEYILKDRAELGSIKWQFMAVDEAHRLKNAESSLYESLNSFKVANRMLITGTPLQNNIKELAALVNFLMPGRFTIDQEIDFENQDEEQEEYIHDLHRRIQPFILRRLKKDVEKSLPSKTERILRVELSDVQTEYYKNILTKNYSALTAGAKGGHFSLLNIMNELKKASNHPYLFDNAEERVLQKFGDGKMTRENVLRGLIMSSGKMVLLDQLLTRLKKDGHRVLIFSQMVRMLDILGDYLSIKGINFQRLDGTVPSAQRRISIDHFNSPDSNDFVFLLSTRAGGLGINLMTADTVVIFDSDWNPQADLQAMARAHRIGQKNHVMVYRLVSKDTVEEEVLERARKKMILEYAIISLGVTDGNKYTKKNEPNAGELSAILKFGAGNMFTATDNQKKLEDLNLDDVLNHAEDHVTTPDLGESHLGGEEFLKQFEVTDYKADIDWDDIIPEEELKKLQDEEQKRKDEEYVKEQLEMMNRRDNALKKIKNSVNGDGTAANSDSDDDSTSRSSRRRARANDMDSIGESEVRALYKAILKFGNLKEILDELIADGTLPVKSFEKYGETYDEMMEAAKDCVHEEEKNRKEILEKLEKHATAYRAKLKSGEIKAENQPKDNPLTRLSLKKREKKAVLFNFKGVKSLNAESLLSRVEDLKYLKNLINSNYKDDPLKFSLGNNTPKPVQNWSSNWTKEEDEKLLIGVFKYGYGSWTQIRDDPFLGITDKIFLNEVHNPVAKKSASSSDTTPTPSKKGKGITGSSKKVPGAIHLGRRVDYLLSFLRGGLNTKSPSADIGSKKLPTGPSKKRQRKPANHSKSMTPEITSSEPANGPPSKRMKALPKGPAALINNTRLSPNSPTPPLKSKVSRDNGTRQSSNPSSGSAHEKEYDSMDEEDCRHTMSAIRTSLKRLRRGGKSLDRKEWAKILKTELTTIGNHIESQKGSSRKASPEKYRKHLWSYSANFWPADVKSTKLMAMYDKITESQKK

Chain of Protein translocase subunit SecA (Escherichia coli (strain K12)) (P10408 whole entry): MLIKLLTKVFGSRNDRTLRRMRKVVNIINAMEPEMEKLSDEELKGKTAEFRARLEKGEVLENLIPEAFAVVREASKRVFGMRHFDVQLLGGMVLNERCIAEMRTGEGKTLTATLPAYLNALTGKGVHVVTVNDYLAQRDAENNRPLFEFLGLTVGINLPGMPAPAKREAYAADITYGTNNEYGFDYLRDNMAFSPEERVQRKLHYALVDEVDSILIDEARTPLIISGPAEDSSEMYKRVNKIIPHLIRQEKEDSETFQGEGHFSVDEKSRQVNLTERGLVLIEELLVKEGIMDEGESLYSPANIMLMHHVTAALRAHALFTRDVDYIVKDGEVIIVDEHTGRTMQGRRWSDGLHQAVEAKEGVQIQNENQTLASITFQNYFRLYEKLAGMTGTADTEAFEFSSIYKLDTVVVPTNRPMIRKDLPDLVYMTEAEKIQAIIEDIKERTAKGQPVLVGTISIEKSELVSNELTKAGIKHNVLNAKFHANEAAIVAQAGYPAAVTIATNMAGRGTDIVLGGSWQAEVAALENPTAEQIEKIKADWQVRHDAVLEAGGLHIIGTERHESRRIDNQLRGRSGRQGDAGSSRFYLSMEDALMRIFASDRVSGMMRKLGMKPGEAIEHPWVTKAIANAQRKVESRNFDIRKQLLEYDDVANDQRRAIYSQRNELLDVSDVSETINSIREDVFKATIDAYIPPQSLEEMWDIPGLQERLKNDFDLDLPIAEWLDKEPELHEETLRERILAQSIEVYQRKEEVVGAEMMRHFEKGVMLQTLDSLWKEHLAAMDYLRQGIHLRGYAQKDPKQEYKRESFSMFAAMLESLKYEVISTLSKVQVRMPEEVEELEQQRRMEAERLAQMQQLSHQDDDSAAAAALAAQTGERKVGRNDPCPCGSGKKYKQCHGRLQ
Chain of Sialic acid-binding Ig-like lectin 9 (Homo sapiens) (Q9Y336 whole entry): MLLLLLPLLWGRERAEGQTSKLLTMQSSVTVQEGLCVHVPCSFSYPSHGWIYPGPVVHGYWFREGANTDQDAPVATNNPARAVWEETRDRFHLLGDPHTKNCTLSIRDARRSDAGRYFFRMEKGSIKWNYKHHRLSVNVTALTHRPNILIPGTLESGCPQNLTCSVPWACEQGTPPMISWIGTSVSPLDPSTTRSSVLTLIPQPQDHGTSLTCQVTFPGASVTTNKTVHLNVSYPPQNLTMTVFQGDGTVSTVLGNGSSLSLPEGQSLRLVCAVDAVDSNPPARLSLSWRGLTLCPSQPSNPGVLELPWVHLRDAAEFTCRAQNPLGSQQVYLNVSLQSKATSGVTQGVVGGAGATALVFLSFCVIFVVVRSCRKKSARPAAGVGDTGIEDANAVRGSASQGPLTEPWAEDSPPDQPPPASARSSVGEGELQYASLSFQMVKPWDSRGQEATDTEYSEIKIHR

Row | SMILES | Percent Effect [1] [%] | Percent Effect [2] [%] | Percent Effect [3] [%] | Percent Effect [4] [%] | Percent Effect (Trypanosoma cruzi) [%] | Percent Effect [5] [%] | Percent Effect [6] [%] | Percent Effect (Homo sapiens) [%] | Percent Effect [7] [%] | Percent Effect [8] [%] | Percent Effect [9] [%]
1 | Cc1cc(C(=O)N2CCC(c3nccn3CCCN(C)C)CC2)no1 | 1.38 | 11 | -2.51 | 3.99 | 2.74 | 10.9 | 20.8 | 21.1 | 6.45 | 17.5 | -13.1
2 | COc1c(CNC2CCCOc3ccccc32)c(C)nn1C (stereo not given) | -6.71 | 5.41 | -2.77 | 4.94 | 3.81 | 3.23 | 8.5 | -6.93 | 6.45 | 11.1 | -1.97
3 | CC(C(=O)N1CCCN(c2ncccc2C#N)CC1)n1cccn1 (stereo not given) | -3.42 | 10.5 | 0.522 | -3.82 | -6.63 | 4.68 | 4.32 | 3.06 | 5.42 | 11.1 | -6.77
4 | O=C(NCCCN1CCCCC1)c1ccc(-n2ccc3ccccc32)s1 | -0.638 | -23.4 | -0.0111 | -2.17 | 11.1 | -9.68 | 9.4 | 22.6 | -3.17 | 1.28 | 1.91
5 | CCCN1CCC(NC(=O)NCCc2nc(CC)c(C)s2)CC1 | -5.41 | 5.41 | -6.84 | 24.7 | 4.1 | 33.3 | 8.54 | -11.4 | 9.9 | 13.4 | -9.25
6 | CCOCC(=O)N1C[C@@H](O)[C@H](N(C)Cc2ccc(OC)cc2)C1 | -3.53 | 4.05 | 6.78 | 3.17 | -1.19 | 0.232 | 9.05 | 6.37 | 5.38 | 9.09 | -14.5
7 | Cc1cc(CN2CC[C@H]3C[C@H](C(=O)N4CCC(C)CC4)O[C@H]3C2)no1 | -3.17 | 10.8 | 0.505 | -2.16 | -1.07 | 2.87 | 22.5 | -12.1 | 0 | 12.8 | -2.88
8 | CCOc1ccc(Cl)c(C(=O)N2CCN(C(=O)c3ccoc3C)CC2)n1 | -5.76 | 20.8 | -1.75 | 5.96 | -4.49 | -1.42 | 15.4 | 12.9 | 7.77 | 12.2 | -6.62
9 | CCN(CC1CCCO1)C(=O)Nc1cc(OC)c(OC)cc1C (stereo not given) | -8.28 | 27.9 | -14.4 | 12.7 | 4.06 | -2.28 | 9.26 | -8.32 | 8.37 | 21.5 | -9.07
10 | Cc1nccn1-c1cc(CNC(=O)CCC2CCCO2)ccn1 (stereo not given) | -0.34 | 26.3 | 1.23 | -7.85 | 3.08 | 1.8 | 18.9 | 3.69 | 8.37 | 28.4 | -9.77
11 | Cc1nc(C)n(CC2CN(CC(=O)Nc3cccnc3)CCO2)n1 (stereo not given) | -3.48 | 4.17 | 1.48 | -1.08 | -0.486 | 2.65 | 2.1 | -1.3 | 4.21 | 5.13 | 0.336
12 | Cc1nn(C)c(C)c1CC(=O)N1CCCC(n2ccnc2)C1 (stereo not given) | -1.6 | -5.26 | -1.17 | -5.34 | -3.27 | 1.8 | -0.592 | -1.26 | 1.48 | -1.24 | -1.5
13 | CC(C)C(=O)N1CCN(Cc2csc(-c3ncccn3)n2)CC1 | -3.04 | 0 | 9.34 | 3.09 | 1.27 | 0 | 11.4 | 2.18 | 4.25 | 10.4 | -1.19
14 | CCS(=O)(=O)c1ccccc1N1CCC(NC(C)=O)CC1 | -2.22 | 21.6 | -1.79 | 2.67 | -5.11 | -4.25 | -19.4 | 11.3 | 6.93 | 13.4 | 0.794
15 | O=C(NCCN1CCC(c2cccs2)CC1)Nc1cccs1 | -5.82 | 0 | -3.98 | 20.2 | 4.7 | 1.36 | 14.6 | 10.4 | 12.9 | 17.5 | -2.26
16 | Cc1cnn(CCNCc2csc(-c3ccc(F)cc3)n2)c1 | -3.56 | -15.8 | 4.58 | 5.27 | 3.19 | 0.383 | 1 | 1.14 | 1.47 | 0 | 5.05
17 | O=C(NCCNc1ncccn1)C1CCN(CC(F)(F)F)CC1 | -4.28 | 18.9 | 5.29 | 1.52 | -6.51 | 0.802 | 18.9 | 20.5 | 7.39 | 11.1 | -4.74
18 | CCSc1cc(C(=O)NCc2ccccc2O)ccn1 | -5.37 | 0 | 5.33 | -0.329 | 7.05 | -0.909 | 12.2 | 44.3 | 3.23 | 5 | -5.04
19 | Cc1ncsc1C(=O)NCc1cccs1 | 0.275 | 16.2 | -1.61 | 5.83 | 0.464 | 0.185 | 14 | 21.8 | 6.93 | 23.2 | -4.46
20 | CC(=O)N1CCCN(C(=O)CCc2c(C)noc2C)CC1 | -5.5 | 18.4 | -6.52 | -3.87 | 3.95 | 0.766 | 9.52 | 9.31 | 8.33 | 19.5 | -11.2

Source: ChEMBL document CHEMBL3988442, “University of Dundee, Small-Polar-MMV Screening Library” (2021)
